Screening results (PubChem)
In the library only some 19% were active in any assay of this set; here they are far more common.
HT1080 IDH1KD tx = qHTS for induction of synthetic lethality in tumor cells producing 2HG: qHTS for the HT-1080-IDH1KD cell line. HT-1080 IDH1 knockdown viability, ATP luminescence, 48 h. Potency, µM (series often up to 46.1 µM), usual class: cytotoxic. hit rate 2% among 360,000. AID 686971, 2013
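Assay cells: HT-1080 with IDH1 knockdown, 750 per well, RPMI/5% FBS. Exposure: 48 h at 37 °C following 2 h pre-incubation. Read: CellTiter-Glo luminescence; fitted concentration-response, curve class assigned.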
DT40 TDP1 no CPT = qHTS for Inhibitors of human tyrosyl-DNA phosphodiesterase 1 (TDP1): qHTS in cells in absence of CPT | Potency, µM (doses to about 46.2 µM), most hits filed as inhibitors | DT40 Tdp1-/- hTDP1 cells, no CPT, ATP luminescence, 48 h | hit rate 15% among 420,000; further: nearly all actives have a fitted effect of over 55% in size
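Stably hTDP1-transfected Tdp1-null chicken DT40 cells were treated with library compounds minus camptothecin and grown for at least 48 hr at 37 °C, after which cellular ATP was quantified by luminescence.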
uPA generation = qHTS for Inhibitors of Cell Surface uPA Generation; hit rate 0.31% among 330,000; cell surface uPA generation assay, qHTS; Potency, µM (doses to about 38.3 µM), actives largely listed as inhibitors; active means well fitted inhibition curve with a large enough effect; inconclusive means small, poorly fitted or top-dose-only effect; inactive means no such curve, though single readings can be large or run the other way; tested in mouse RAW 264.7 cells; further: nearly all actives have a fitted effect of over 55% in size
TDP1 cell CPT = qHTS for Inhibitors of human tyrosyl-DNA phosphodiesterase 1 (TDP1): qHTS in cells in presence of CPT; hit rate 12% among 420,000; Potency, µM (doses to about 46.2 µM), hits mostly inhibitors; AID 686979, 2013; chicken DT40 Tdp1-/-;hTDP1 cells + 20 nM CPT, ATP luminescence, 48 h; further: nearly all actives have a fitted effect of over 55% in size
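Chicken DT40 Tdp1-/- cells complemented with human TDP1, 400 cells/well, exposed to compounds plus 20 nM camptothecin for at least 48 h at 37 C; viability read as ATP content by CellTiter-Glo luminescence.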
HT1080-NT tox = qHTS for induction of synthetic lethality in tumor cells producing 2HG: qHTS for the HT-1080-NT fibrosarcoma cell line | HT-1080-NT fibrosarcoma viability, CellTiter-Glo ATP luminescence, 48 h | Potency, µM (top dose mostly 46.1 µM), most hits filed as cytotoxic | hit rate 1.6% among 360,000;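 further: NT is the 2HG producing partner of a matched IDH1 knockdown line; nearly all actives have a fitted effect of over 55% in size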
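Read-out is CellTiter-Glo luminescence after 10 minutes at room temperature, following 48 hours' compound treatment of HT-1080-NT cells (750 cells/well, RPMI, 5% FBS, 37 degrees C).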
IL1B secr inh = qHTS for Inhibitors of Inflammasome Signaling: IL-1-beta AlphaLISA Primary Screen. hit rate 4.7% among 360,000. THP-1 LPS/ATP IL-1B secretion, AlphaLISA, 16 h; hits give low values. activity change, % at 57.5 µM; in the data active means activity change below about -50%; inconclusive means mostly about -30% to -49%
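THP-1 cells pretreated 1 hr with compounds (up to 57.5 uM final), then stimulated with LPS (250 ng/mL final) plus ATP (1.25 mM final); secreted IL-1B measured by AlphaLISA after 16 hr, decreased signal indicating inhibition.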
A number is an active result; [ ] = dose if it differs, or a comment. Unless noted, the call rests on the fitted dose curve; in most records, active means well fitted curve in the direction sought with a large enough effect; inconclusive means small, poorly fitted or top-dose-only effect, or another doubt; inactive means no such curve, though single readings can be large; an effect the other way counts as inactive or inconclusive.

For CCOc1ccc(NC(=O)CN(C)C(=O)CCCOc2ccc(Cl)c(C)c2)cc1OCC the results were HT1080 IDH1KD tx inactive, DT40 TDP1 no CPT 23µM, uPA generation inactive, TDP1 cell CPT 15µM, HT1080-NT tox inactive and IL1B secr inh inactive.
Screening OC(c1ccccc1)c1nc(-c2ccc(Cl)cc2)cs1 (configuration not stated) returned HT1080 IDH1KD tx inconclusive, DT40 TDP1 no CPT inconclusive, TDP1 cell CPT inconclusive, HT1080-NT tox inconclusive and IL1B secr inh inactive.
For CCOC(=O)C1=C(C)NC(C)=C(C(=O)OCC)C1c1ccc(OC)cc1 the results were HT1080 IDH1KD tx inactive, DT40 TDP1 no CPT 23.1µM, uPA generation inactive, TDP1 cell CPT 14.6µM, HT1080-NT tox inactive and IL1B secr inh inactive.
Screening O=C(COc1ccccc1/C=C1\SC(=S)NC1=O)Nc1ccc(F)cc1 returned HT1080 IDH1KD tx inconclusive, DT40 TDP1 no CPT 10.3µM, uPA generation inactive, TDP1 cell CPT inconclusive, HT1080-NT tox inconclusive and IL1B secr inh inactive.
`COc1cccc(-c2cncnc2Nc2ccccc2)c1` gave DT40 TDP1 no CPT inconclusive and TDP1 cell CPT inactive.
CN1OC[C@@H]2CN(Cc3ccc(Cl)cc3)[C@H](c3cccc(Br)c3)C[C@@H]21 was read as HT1080 IDH1KD tx inactive, DT40 TDP1 no CPT 16.4µM, uPA generation inactive, TDP1 cell CPT inconclusive, HT1080-NT tox inactive and IL1B secr inh inactive.
Screening Cc1ccc(C(=O)N2CCN(c3ccc(F)cc3)CC2)cc1S(=O)(=O)N1CCCCC1 returned HT1080 IDH1KD tx inactive, DT40 TDP1 no CPT 16.4µM, uPA generation inactive, TDP1 cell CPT 29.1µM, HT1080-NT tox inconclusive and IL1B secr inh inactive.
Screening COc1cccc(-n2c(SCC(=O)Nc3cc(C)on3)nc3c([nH]c4ccccc43)c2=O)c1 returned HT1080 IDH1KD tx inactive, DT40 TDP1 no CPT inconclusive, uPA generation inactive, TDP1 cell CPT inconclusive, HT1080-NT tox inactive and IL1B secr inh inactive.
For COc1ccccc1NC(=O)Cn1c(=O)n(Cc2cccs2)c(=O)c2cccnc21 the results were DT40 TDP1 no CPT inactive and TDP1 cell CPT 21µM.
Cc1ccc(OCC(=O)Nc2cccc(S(=O)(=O)N3CCCCC3)c2)c([N+](=O)[O-])n1 was read as HT1080 IDH1KD tx inactive, DT40 TDP1 no CPT inconclusive, uPA generation inactive, TDP1 cell CPT inconclusive, HT1080-NT tox inactive and IL1B secr inh inactive.
`Cn1c(=O)c2cc(NC(=O)NCCc3ccccc3)ccc2n1Cc1ccc(F)cc1` gave HT1080 IDH1KD tx inactive, DT40 TDP1 no CPT inconclusive, TDP1 cell CPT inconclusive, HT1080-NT tox inactive and IL1B secr inh inactive.
`C=CCNC(=S)N1CCN(S(=O)(=O)c2ccc(C)cc2)CC1` gave HT1080 IDH1KD tx inactive, DT40 TDP1 no CPT inactive, uPA generation inactive, TDP1 cell CPT inactive, HT1080-NT tox inactive and IL1B secr inh inactive.
Screening CCc1cccc(NC(=O)C(Cc2ccccc2)NS(=O)(=O)c2ccc3c(c2)oc(=O)n3C)c1 (configuration not stated) returned DT40 TDP1 no CPT inactive and TDP1 cell CPT inactive.
Screening Cc1c(C(=O)NCc2ccccc2Cl)sc2nc3n(c(=O)c12)CCCC3 returned DT40 TDP1 no CPT 23µM and TDP1 cell CPT inconclusive.
For c1ccc(-c2nc3c4ccccc4ccn3c2CN2CCCCC2)cc1 the results were HT1080 IDH1KD tx inactive, DT40 TDP1 no CPT 21µM, uPA generation inactive, TDP1 cell CPT inconclusive, HT1080-NT tox inactive and IL1B secr inh -71.
Screening O=C(Nc1cccc2ccccc12)OC1C=CS(=O)(=O)C1 (configuration not stated) returned HT1080 IDH1KD tx inconclusive, DT40 TDP1 no CPT 21µM, uPA generation inactive, TDP1 cell CPT inconclusive and HT1080-NT tox 18µM.
For CC(NC(=O)C1CCCN1C(=O)OC(C)(C)C)C(=O)OCc1ccccc1 (configuration not stated) the results were HT1080 IDH1KD tx inactive, DT40 TDP1 no CPT inconclusive, TDP1 cell CPT 23µM, HT1080-NT tox inactive and IL1B secr inh inactive.
O=C(c1cccc2ccccc12)C1CCCN(C(=O)c2ccc(N3CCOCC3)cc2)C1 (configuration not stated) was read as HT1080 IDH1KD tx inconclusive, DT40 TDP1 no CPT 23µM, uPA generation inactive, TDP1 cell CPT inconclusive, HT1080-NT tox inconclusive and IL1B secr inh inconclusive.
Cc1nnc(N2CCN(c3ccccc3)CC2)[nH]c1=O was read as HT1080 IDH1KD tx inactive, DT40 TDP1 no CPT 5.8µM, uPA generation inactive, TDP1 cell CPT 5.17µM, HT1080-NT tox inactive and IL1B secr inh inactive.
For OCCCNCc1ccc(N(c2ccccc2)c2ccccc2)cc1 the results were HT1080 IDH1KD tx 16.4µM, DT40 TDP1 no CPT 20.6µM, uPA generation inactive, TDP1 cell CPT 16.4µM, HT1080-NT tox inconclusive and IL1B secr inh -94.1.
CCCC(=O)N1CC(=O)Nc2ccc(Br)cc2C1c1ccc(F)cc1 (configuration not stated) was read as HT1080 IDH1KD tx inactive, DT40 TDP1 no CPT inactive, uPA generation inactive, TDP1 cell CPT inconclusive, HT1080-NT tox inactive and IL1B secr inh inactive.
For CCOc1ccc2nc3c(cc2c1)CN(CCCO)C(=NCCOC)S3 the results were HT1080 IDH1KD tx inactive, DT40 TDP1 no CPT 14.6µM, uPA generation inactive, TDP1 cell CPT inconclusive, HT1080-NT tox inactive and IL1B secr inh inconclusive.
Screening COc1ccccc1-c1c(C)nn2c(N3CCC(C(N)=O)CC3)cc(C)nc12 returned HT1080 IDH1KD tx inactive, DT40 TDP1 no CPT inactive, uPA generation inactive, TDP1 cell CPT inactive, HT1080-NT tox inactive and IL1B secr inh inactive.
Cc1nc2ccccc2n1Cc1ccc(Br)cc1 was read as HT1080 IDH1KD tx inconclusive, DT40 TDP1 no CPT 6.5µM, uPA generation inactive, TDP1 cell CPT 5.8µM, HT1080-NT tox inactive and IL1B secr inh -63.
COc1ccc(CNC(=O)CCS(=O)(=O)c2cc(Br)cc3c2N(C(C)=O)C(C)C3)cc1 (configuration not stated) was read as DT40 TDP1 no CPT inconclusive and TDP1 cell CPT inactive.
